Experimental data: PubChem BioAssay AID623996 (NMMLSC, 2012)
Potency and affinity values are given separately. The source made the active and inactive calls.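 The calls were made as follows: active = fitted concentration giving half the maximal Nile Red retention below 100 µM; inactive = the rest.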

biological target: Multidrug resistance protein CDR1 (Candida albicans) (UniProt P43071); test: CaCdr1 efflux pump inhibitor potency, dose response, singleplex, Cherry Pick2 set (AID 623996); details: S. cerevisiae AD/CaCDR1, Nile Red efflux inhibition, flow cytometry; series mostly up to 100 µM
Sequence (P43071 whole entry, looked up): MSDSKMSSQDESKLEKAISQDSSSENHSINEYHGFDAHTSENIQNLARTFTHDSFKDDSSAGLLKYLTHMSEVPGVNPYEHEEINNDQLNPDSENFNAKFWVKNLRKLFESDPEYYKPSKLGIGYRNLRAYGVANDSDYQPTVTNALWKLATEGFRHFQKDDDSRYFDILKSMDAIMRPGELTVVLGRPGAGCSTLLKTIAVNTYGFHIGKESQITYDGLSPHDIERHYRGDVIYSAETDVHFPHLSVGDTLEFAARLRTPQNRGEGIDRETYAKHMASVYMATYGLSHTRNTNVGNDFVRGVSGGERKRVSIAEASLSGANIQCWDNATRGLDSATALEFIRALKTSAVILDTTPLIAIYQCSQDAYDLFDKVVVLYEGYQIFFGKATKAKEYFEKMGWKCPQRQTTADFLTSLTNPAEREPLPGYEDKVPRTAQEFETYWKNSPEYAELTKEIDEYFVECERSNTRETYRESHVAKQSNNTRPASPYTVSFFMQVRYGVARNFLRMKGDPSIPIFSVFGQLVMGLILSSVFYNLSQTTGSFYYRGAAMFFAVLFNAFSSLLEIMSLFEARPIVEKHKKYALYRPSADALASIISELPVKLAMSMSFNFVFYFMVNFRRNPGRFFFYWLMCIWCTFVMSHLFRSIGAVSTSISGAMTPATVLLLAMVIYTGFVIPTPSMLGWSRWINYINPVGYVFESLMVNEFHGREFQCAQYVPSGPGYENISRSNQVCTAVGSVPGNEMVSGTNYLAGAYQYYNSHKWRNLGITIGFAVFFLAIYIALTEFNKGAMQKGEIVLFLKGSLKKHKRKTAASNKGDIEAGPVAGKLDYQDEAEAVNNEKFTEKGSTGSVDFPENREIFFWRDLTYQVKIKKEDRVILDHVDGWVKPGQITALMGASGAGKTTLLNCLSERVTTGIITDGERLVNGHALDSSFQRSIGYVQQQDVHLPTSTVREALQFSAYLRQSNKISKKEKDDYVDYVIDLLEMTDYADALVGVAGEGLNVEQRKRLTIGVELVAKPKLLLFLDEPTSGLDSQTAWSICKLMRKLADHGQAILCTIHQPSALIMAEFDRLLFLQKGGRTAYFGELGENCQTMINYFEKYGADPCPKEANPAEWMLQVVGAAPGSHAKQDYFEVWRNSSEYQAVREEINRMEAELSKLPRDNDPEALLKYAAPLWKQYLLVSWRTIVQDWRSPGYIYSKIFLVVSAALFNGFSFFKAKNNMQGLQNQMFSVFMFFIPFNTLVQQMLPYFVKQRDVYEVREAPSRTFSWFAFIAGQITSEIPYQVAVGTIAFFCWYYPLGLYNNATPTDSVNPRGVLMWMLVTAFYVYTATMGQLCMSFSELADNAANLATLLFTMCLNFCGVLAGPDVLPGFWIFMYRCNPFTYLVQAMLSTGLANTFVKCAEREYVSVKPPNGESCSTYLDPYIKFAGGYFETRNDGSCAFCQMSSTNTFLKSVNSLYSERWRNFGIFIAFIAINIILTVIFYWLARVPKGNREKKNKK

outcome, inactive:
COc1ccc(CNC(=O)C(C#N)c2nc3ccccc3nc2N2CCCC2)cc1 (stereo not given)
CCO[C@@H]1OC(C(=O)Nc2ccccc2)=C[C@H](c2ccccc2)[C@H]1CCCO
O=C(/C=C/c1cccs1)N1CCC2(CC1)Oc1ccc(F)cc1C(=O)C21CC(c2ccccc2)=NO1 (stereo not given)
COc1ccc(CCOC(=O)c2ccc(N)c([N+](=O)[O-])c2)cc1
COc1ccc([C@H]2CC(=O)C=C(c3ccnc4ccc(Cl)cc34)C2)cc1
O=C(NC1CCCc2c1cnn2-c1ccccc1F)c1ccccn1 (stereo not given)
COc1ccc2nc(NC(=O)c3cccs3)sc2c1
O=C(c1ccoc1)N1CCC2(CC1)Oc1ccc(F)cc1C(=O)C21CC(c2ccccc2)=NO1 (stereo not given)
C[C@H](CO)N1C[C@H](C)[C@@H](CN(C)S(=O)(=O)c2ccccc2)Oc2c(NC(=O)Nc3ccccc3)cccc2C1=O
CCc1ccc(C2=NN(c3ccc(S(N)(=O)=O)cc3)C(c3ccc(F)cc3)C2)cc1 (stereo not given)
CCC(Cc1ccccc1)OC(=O)c1ccccc1C(=O)O (stereo not given)
COc1ccc(C(=O)OCCc2ccc(O)cc2)cc1
NS(=O)(=O)c1ccc(N2N=C(c3ccccc3)CC2c2cccc(Br)c2)cc1 (stereo not given)
CCN(CC)CCC(c1ccc(N(C)C)cc1)c1c(OC)cc(OC)c2ccc(=O)oc12 (stereo not given)
O=C(C[n+]1cc(-c2ccc(F)cc2)n2c1CCC2)N1c2ccccc2Sc2ccccc21
O=C(c1ccc2c(c1)OCO2)N1CCC2(CC1)Oc1ccc(F)cc1C(=O)C21CC(c2ccccc2)=NO1 (stereo not given)
NS(=O)(=O)c1ccc(N2N=C(c3ccccc3)CC2c2ccc(F)cc2)cc1 (stereo not given)
CCCCCc1cc(=O)oc2c(C(CCN3CCCC(C)C3)c3ccc(N(C)C)cc3)c(OC)cc(OC)c12 (stereo not given)
Cc1cc(C)c2sc(N(CCCN(C)C)C(=O)c3ccc(Br)s3)nc2c1
COc1ccc(OC)c2sc(NC(=O)c3ccc(Br)s3)nc12
CC(C)C(=O)N1CCC2(CC1)Oc1ccc(Cl)cc1C(=O)C21CC(c2ccc(Cl)cc2)=NO1 (stereo not given)
COc1cccc(-c2sc3ccc(OC)cc3c2-c2ccc(OCCN3CCOCC3)cc2)c1
C[C@@]12C(=O)Nc3cc(F)c(F)cc3C(=O)N1[C@H]1c3cc(Cl)ccc3OC[C@@H]1[C@@H]2c1ccccc1
O=C(CSc1nnc(Cc2cccs2)n1Cc1ccco1)Nc1ccc(Br)cc1
O=C(c1ccc2c(c1)OCO2)N1CCC2(CC1)Oc1ccc(F)cc1C(=O)C21CC(c2ccc(Cl)cc2)=NO1 (stereo not given)
Cc1ccc(CNC(=O)C2CCC(CNc3nc(=S)[nH]c4ccccc34)CC2)cc1 (stereo not given)
O=C(Nc1ccccc1)C1=C[C@H](c2ccccc2)C[C@H](OCCCCO)O1
NC1=NC[C@H](Cc2ccc(O)cc2)N1CCc1cc(C(F)(F)F)cc(C(F)(F)F)c1
CCCCCCCCCC[N+](C)(C)CC/C=C1/c2ccccc2Sc2ccc(Cl)cc21
COc1cc(OC)c2ccc(=O)oc2c1C(CCN1CCCC(C)C1)c1ccc(N(C)C)cc1 (stereo not given)
